An excerpt weighted towards active compounds, which were near 4.6% of everything screened.
D1 agonist = human D1 receptor agonism; P21728; activation, % at 2 µM; AID 504660; HEK293 T-REx D1 cells, calcium flux, agonist mode; 360,000 compounds, 1% hits
Target sequence (P21728 whole entry, looked up): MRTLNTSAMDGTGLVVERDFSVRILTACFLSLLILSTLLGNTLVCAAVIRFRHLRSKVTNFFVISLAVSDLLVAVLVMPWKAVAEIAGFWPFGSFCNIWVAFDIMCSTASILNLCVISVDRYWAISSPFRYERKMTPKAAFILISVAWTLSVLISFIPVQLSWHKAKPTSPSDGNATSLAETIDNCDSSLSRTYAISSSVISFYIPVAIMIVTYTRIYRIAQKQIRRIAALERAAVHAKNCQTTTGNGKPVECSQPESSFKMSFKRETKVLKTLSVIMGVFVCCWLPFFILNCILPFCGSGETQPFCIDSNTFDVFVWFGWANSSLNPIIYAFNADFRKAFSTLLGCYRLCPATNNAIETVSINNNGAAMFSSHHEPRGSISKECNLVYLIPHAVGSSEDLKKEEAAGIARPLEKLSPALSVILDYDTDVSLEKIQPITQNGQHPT
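Inducible HEK293 T-REx D1 cells, force-coupled to calcium signalling, were plated at 4000 cells/well with tetracycline and held overnight at 30 C. After no-wash calcium dye loading, compound-evoked calcium rise over 180 s flagged agonists.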
TRHR ag = activates the human TRH receptor; activation, % at 2 µM; 360,000 compounds, 0.18% hits; P34981; TRHR cells, calcium flux fluo-8, FDSS agonist mode
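TRHR-expressing cells, plated overnight in medium with 10% serum, were loaded with fluo-8 calcium dye at room temperature. After a 10 s baseline, library compound was pin-added and calcium release was recorded kinetically (ex 480/em 530) as agonist response.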
TRHR PAM = TRH receptor (human) allosteric enhancement. P34981. TRHR cells, fluo-8 calcium fluorescence, EC20 TRH enhancement. enhancement, % at 2 µM. 360,000 compounds, 0.66% hits. AID 493056; in the data active = enhancement above about 30%
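Enhancer read-out: after compound pinning and an initial kinetic agonist-mode read, an EC20 of TRH (10 nM final) was injected and fluo-8 calcium signal (Ex 480/Em 530) followed at 1 s/cycle for 100 cycles in TRHR-expressing cells.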
D1 antagonist = human D1 dopamine receptor antagonism; 360,000 compounds, 3.2% hits; activity change, negative = inhibition, % at 10 µM; HEK293 TREx D1 cells, calcium flux, dopamine EC80; active compounds read low; AID 504652; in the data active = activity change below about -30%
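Antagonism measured as reduced calcium response to an EC80 dopamine addition following 180 s compound pre-read; cells were inducible HEK293 Trex D1 plated overnight at 30 C, read kinetically at 1 cycle/sec.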
D1 PAM = enhances dopamine response at the human D1 receptor; P21728; HEK293 TREx D1 cells, calcium flux, dopamine EC20 potentiation; potentiation, % at 10 µM; 360,000 compounds, 0.036% hits; AID 504651; in the data active = potentiation above about 30%
Epigenetic reg = regulators of epigenetic silencing causing reporter derepression in mouse cells. 280,000 compounds, 0.2% hits. murine LDR cells, GFP reporter derepression, 30 h. Potency, µM (doses to about 53.9 µM), usual class: activators; active = well fitted activation curve with a large enough effect; inconclusive = small, poorly fitted or top-dose-only effect; note: nearly all actives have a fitted effect of over 60% in size
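Readout is the number of GFP-expressing murine LDR cells, counted by cytometry following washing. Cells were treated with compound for 30 h at 37 C; the stably integrated CMV-GFP locus is normally silent.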
A number is an active result; i = inactive; ? = inconclusive; nt = no result shown; ! = not active in a repeat. Cut-off read from the data, not from the text of the source, unless noted: active = activation above about 30%; inactive = the rest.

SMILES	D1 agonist	TRHR ag	TRHR PAM	D1 antagonist	D1 PAM	Epigenetic reg
COc1ccc(CCNC(=O)CSc2cn(Cc3cccc(C)c3)c3ccccc23)cc1OC	34	i	i	i	i	i
COc1cc(C2C(C(=O)Nc3ccc(C)cc3C)=C(C)Nc3nc4ccccc4n32)cc(OC)c1OC (centres undefined)	i	i	i	i	i	i
CC1CCc2sc(C(=O)NCC(C)(C)N3CCOCC3)cc2C1 (centres undefined)	i	i	i	-68	i	nt
COc1ccc(OC)c(Nc2ncnc3c2cnn3-c2cccc(C)c2)c1	i	i	i	-39.6	i	i
O=C(COc1ccccc1)NCC(c1ccco1)N1CCN(c2ccccc2F)CC1 (centres undefined)	i	i	i	i	i	nt
COc1cccc(-c2ccc3c(N)c(C(=O)NCc4ccc(Cl)cc4)sc3n2)c1	i	i	i	i	i	?
Cc1ccc(SCc2cc(-c3ccc(Cl)cc3)no2)cc1	36.3	i	i	i	i	i
O=C(CNc1ccc2c(c1)OCO2)N/N=C\c1cn(Cc2ccc(F)cc2)c2ccccc12	i	i	i	-41	i	i
CCCCCCn1c(=O)[nH]c2nc3cc(N)c(C)cc3nc2c1=O	295	i	i	i	i	i
COc1ccc(-c2ccc(CNc3ccc4[nH]c(=O)[nH]c4c3)o2)cc1Cl	i	i	i	-52.0	i	i
Cc1cccc(N2CCN(C(=O)Nc3ccc(F)cc3)CC2C)c1 (centres undefined)	33	i	i	i	i	i
Cc1cccc(NC(=O)CCc2c(C)nc3nc(CNC(=O)c4cccc(F)c4)nn3c2C)c1	i	i	i	i	i	i
Nc1ccc(/C=C/C(=O)c2ccco2)cc1	72.0	i	i	i	i	i
CC(C)NCCCCOc1ccc(Br)cc1Cl	50	i	i	i	i	i
Cc1csc2nc(COC(=O)c3ccccc3NC(=O)c3cccc(Br)c3)cc(=O)n12	i	i	i	-53	i	i
CCCn1c(C)cc(C(=O)CSc2nc3nc(C)cc(C)n3n2)c1C	i	i	i	-49	i	i
COc1ccc(CCN(C)Cc2ccc(OCc3ccccc3)c(OC)c2)cc1OC	87	i	i	-42	i	i
Oc1[nH]c2ccccc2c1N=Nc1ccc(F)cc1	i	i	i	i	i	?
Cc1ccc(NC(=O)N(Cc2c[nH]c3ccccc23)C2CCCCCC2)cc1C	i	i	i	i	i	i
CCN(CC)c1ccc(C(=O)O)cc1	i	i	i	i	i	i
O=C1c2cccc3c(N4CCCCC4)ccc(c23)C(=O)N1CCO	109	69	i	i	i	i
O=C(NC1CCCC1)c1ccc2c(c1)N(Cc1ccc(C(F)(F)F)cc1)C(=O)c1ccccc1S2	i	i	i	i	i	i
Cc1ccc(-c2nc3sc4c(N)ncnc4c3c3c2CCCC3)cc1	i	i	i	-61	i	i
CC1CCCCN1Cc1c(O)ccc2c(=O)c(-c3nc4ccccc4s3)coc12 (centres undefined)	i	i	31.6	i	i	i
Cc1ccc2c(c1)c(=O)c(S(=O)(=O)c1ccc(C)c(C)c1)cn2CC(=O)Nc1ccccc1	i	i	i	-47	i	i
SMILES	D1 agonist	TRHR ag	TRHR PAM	D1 antagonist	D1 PAM	Epigenetic reg
COc1ccc(OC)c(/C=N/N=C(\N)c2nonc2N)c1	i	i	i	-30.3	i	i
CC(=O)c1cccc(NC(=O)Cc2cccs2)c1	i	i	i	i	i	i
Cc1ccc(Cl)cc1NC(=O)CN1C(=O)C(C)(C)c2cc(S(=O)(=O)N3CCCCC3)ccc21	i	i	i	i	i	i
CC(C)Oc1ccc(C(=O)N2CCN(c3nc4c(F)cc(F)cc4s3)CC2)cc1	i	i	i	nt	i	i
Cc1ccc2c(c1)C1CN(C)CCC1N2C(=O)COc1ccc(N(C)S(=O)(=O)c2cccs2)cc1 (centres undefined)	i	i	i	-36	i	i
CN(CC(=O)NCc1ccc(F)cc1)CC(=O)Nc1ccc(Cl)c(C(F)(F)F)c1	i	i	i	-33.4	i	nt
CN(Cc1cnn(C)c1)Cc1nc(-c2ccc(Cl)cc2)no1	i	i	i	i	i	i
FC(F)(F)c1ccccc1/C=N/n1c(COc2ccccc2)n[nH]c1=S	38.3	i	i	-35.6	i	nt
O=C(NC(NNc1ccc([N+](=O)[O-])cc1)(C(F)(F)F)C(F)(F)F)c1ccc(F)cc1	i	i	i	i	i	i
CN(C)CCNc1cnn(-c2ccccc2)c(=O)c1Cl	i	i	i	i	i	i
COc1ccc(CNCc2cc(Cl)ccc2O)cc1	38.3	i	i	i	i	nt
Cc1cccnc1N(C(=O)Nc1ccccc1)C1=NCC(C)(C)S1	i	i	i	i	i	i
O=c1c2cc(Cl)cc(Cl)c2nc2n1CCC2	i	i	i	i	i	i
COc1ccccc1NC(=S)NCc1ccc(F)cc1	i	i	i	i	i	nt
COc1cc(-c2nc3cnccn3c2Nc2ccc(C(C)C)cc2)ccc1O	34.4!	i	i	i	i	i
CCOc1ccccc1NC(=O)N1CCC2(CC1)Oc1ccccc1C(=O)N2Cc1ccccc1F	i	i	i	i	i	i
Cc1ccccc1CN1CCN(CC(=O)NCc2ccccc2Cl)C1=O	i	i	i	i	i	i
CCOC(=O)Cn1c(=O)oc2cc(S(=O)(=O)Nc3ccc(F)cc3)ccc21	76.6	i	i	-65.9	i	i
CCc1ccccc1NC(=O)C(CCSC)NS(=O)(=O)c1ccc2c(c1)oc(=O)n2C (centres undefined)	i	i	i	i	i	i
Cc1noc(/C=C/c2ccco2)c1S(=O)(=O)N1CCC(C(=O)NCc2ccco2)CC1	i	i	i	i	i	i
CCCC(C)NC(=O)c1cccc(Oc2ccccc2)c1 (centres undefined)	33	i	i	i	i	i
O=C(O)c1ccccc1C(=O)c1cccc2ccccc12	i	i	i	-36.6	i	nt
Cc1ccc(NC(=O)c2ccc(S(=O)(=O)N3CCC(C)CC3)cc2)cc1	i	i	i	-39	i	i
COC(=O)Cn1c2nc3ccccc3nc2c2cccc(C)c21	i	i	i	i	i	nt
O=C(Cn1c(=O)n(CCc2ccccc2)c(=O)c2cccnc21)Nc1ccc(F)cc1	i	i	i	i	i	?
CCc1ccccc1NC(=O)c1cc(S(=O)(=O)N2CCc3ccccc32)cn1C	i	i	i	i	i	nt
CC1c2cc3c(cc2CCN1C(=O)c1ccc(Br)cc1)OCCCO3 (centres undefined)	i	i	i	-47	i	nt

Compound activity deposited in PubChem by National Center for Advancing Translational Sciences (NCATS).
